The list is not random: actives were taken first. Their share in the collection is about 2.9%.
PAFAH1B3 FP inh = PAFAH1B3 (human) inhibition; Q15102; recombinant PAFAH1B3, FP-rhodamine probe, fluorescence polarization; inhibition, % at 3.39 µM; 340,000 tested, 0.28% active; AID 492972;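 active = inhibition above the screen-wide average of all tested compounds plus 3 SD, cut at about 25% in these data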;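 note: 0% = enzyme with DMSO only and 100% = wells lacking PAFAH1B3 protein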
ZTA counter = blocks Epstein-Barr virus ZTA, an EBNA-1 counter-screen. P03206. ZTA-DNA binding, fluorescence polarization. inhibition, % at 11 µM. 320,000 tested, 0.15% active; in the data active = inhibition above about 33%
Target sequence (P03206 whole entry, looked up): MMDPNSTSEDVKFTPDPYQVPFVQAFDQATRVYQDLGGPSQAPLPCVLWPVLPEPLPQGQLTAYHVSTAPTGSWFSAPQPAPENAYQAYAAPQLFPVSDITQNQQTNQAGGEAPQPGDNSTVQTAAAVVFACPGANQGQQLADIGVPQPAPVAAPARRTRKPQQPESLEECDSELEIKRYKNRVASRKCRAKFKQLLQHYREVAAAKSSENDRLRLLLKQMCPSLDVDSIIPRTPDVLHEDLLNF
EBNA-1 inhibitor = blocks EBNA-1 binding to DNA; 300,000 tested, 0.34% active; EBNA-1 DNA binding, fluorescence polarization; inhibition, % at 14.8 µM; AID 1950; in the data active = inhibition above about 28%
PAFAH2 inh = PAFAH2 (human) inhibition; recombinant PAFAH2, FP-rhodamine activity probe, fluorescence polarization; 340,000 tested, 0.99% active; Q99487; inhibition, % at 3.39 µM;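 active = inhibition above the mean over all tested compounds plus 3 SD, cut at about 30% in these data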;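 note: inhibitors block probe labeling of enzyme so polarization drops; 0% = enzyme with DMSO and 100% = wells lacking PAFAH2 protein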
PAFAH1B2 inh = inhibitors of human PAFAH1B2; P68402; recombinant PAFAH1B2, FP-rhodamine activity probe, fluorescence polarization; inhibition, % at 3.39 µM; 340,000 tested, 1.2% active; AID 492953;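 active = inhibition above the mean of all tested compounds plus 3 SD, cut at about 24% in these data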;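 note: 0% = enzyme with DMSO and 100% = wells lacking PAFAH1B2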
Target sequence (P68402 whole entry, looked up): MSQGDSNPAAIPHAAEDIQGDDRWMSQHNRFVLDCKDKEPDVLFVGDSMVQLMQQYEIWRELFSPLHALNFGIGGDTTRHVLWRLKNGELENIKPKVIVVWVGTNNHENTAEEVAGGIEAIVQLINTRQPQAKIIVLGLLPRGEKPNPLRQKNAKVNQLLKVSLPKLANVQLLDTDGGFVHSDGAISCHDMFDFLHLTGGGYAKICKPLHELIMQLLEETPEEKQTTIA
rCAG binder = r(CAG) repeat RNA binding; TO-PRO-1 dye displacement fluorescence; AID 651821; inhibition, % at 3 µM; 370,000 tested, 1.3% active;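 active = inhibition above the plate cutoff, the mean of all test compounds on that plate plus 3 SD, cut at about 35% in these data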;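 note: 0% = DMSO alone and 100% = 100 µM mitoxantrone as full dye displacement; higher means more dye released from RNA so lower well fluorescence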
rCAG bind conf = r(CAG) RNA repeat binding, confirmation; inhibition, % at 3 µM; shares compounds with rCAG binder; TO-PRO-1 dye displacement fluorescence; AID 652065; 4,300 tested, 70% active;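 active = inhibition above a per-plate cutoff, the mean inhibition of sample wells plus 3 SD, cut at about 35% in these data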;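 note: loss of TO-PRO-1 fluorescence as compound displaces dye from 1x1 AA loop RNA; 0% = DMSO only wells and 100% = 100 µM mitoxantrone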
DNA CAG counter = disrupts DNA CAG TO-PRO-1 complex, flagging rCAG hits; AID 652068; d(CAG) DNA oligo TO-PRO-1 dye displacement, fluorescence; shares compounds with rCAG binder; 4,300 tested, 94% active; inhibition, % at 3 µM;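 active = inhibition above its plate's cutoff, the mean test-well inhibition plus 3 SD, cut at about 4.8% in these data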;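 note: 0% = DNA dye mix with DMSO and 100% = 100 µM mitoxantrone; hits displace the dye from DNA and so lower well fluorescence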
The depositor's hits bear a star; nt = not tested or not shown.

SMILES	PAFAH1B3 FP inh	ZTA counter	EBNA-1 inhibitor	PAFAH2 inh	PAFAH1B2 inh	rCAG binder	rCAG bind conf	DNA CAG counter
O=[N+]([O-])c1ccc(Cl)c(S(=O)(=O)Nc2cccc(-c3ccc(N4CCOCC4)nn3)c2)c1	4	-7	-4	5	3	38*	32	9.9*
C=C(O[C@H]1[C@H](O)CC=C(C(=O)O)[C@@H]1O)C(=O)O	nt	nt	nt	nt	nt	1	nt	nt
CCCCNC(=O)c1onc(CSc2ccccc2)c1C(=O)O	-12	8	6	14	6	11	nt	nt
CC1(C(=O)NS(=O)(=O)c2ccc(F)cc2F)CCN1C(=O)CC(c1ccccc1)c1ccccc1 (stereo not drawn)	nt	nt	nt	nt	nt	38*	33	5.8*
Cc1ccc(S(=O)(=O)Nc2nc(-c3ccc(F)cc3)cs2)cc1	5	4	-4	1	-8	62*	56*	15*
Cc1cc(NS(=O)(=O)c2ccc(NC(=O)CSc3nnc(SCc4ccc(Cl)cc4)s3)cc2)nc(C)n1	nt	nt	nt	nt	nt	59*	58*	20*
NC(=O)c1c(NC(=O)COC(=O)c2ccc(O)c(Cl)c2)sc2c1CCCC2	-1	nt	nt	27	8	39*	43*	15*
O=C(CN1C(=O)S/C(=C/C=C/c2ccccc2)C1=O)Nc1ccc(C(=O)O)cc1	-1	14	4	3	1	65*	45*	15*
COC(=O)CNC(=O)COC(=O)/C=C/c1ccccc1[N+](=O)[O-]	17	-10	-14	5	6	-1	nt	nt
COC1=C[C@H](C(=O)NC2CCN(Cc3ccccc3)CC2)C(C)C(c2ccccc2)CC1=O (stereo partly drawn)	nt	nt	nt	nt	nt	6	nt	nt
Cc1ccccc1NC(=O)CSc1[nH]c(=O)cc(C)c1C#N	11	8	-2	15	3	16	nt	nt
O=S(=O)(Nc1ccc(-c2nc3cccnc3s2)cc1)c1cc(F)ccc1F	1	-9	-3	8	1	45*	35*	9.2*
COCCCNC(=O)C[C@H]1C[C@@]2(C(=O)OC)C(=C[C@H](COCc3ccccc3)O[C@@H]2C)N(Cc2cccc3ccccc23)C1=O	nt	nt	nt	nt	nt	6	nt	nt
c1ccc(CN2CCN(C(c3ccccc3)c3nnnn3Cc3ccccc3)CC2)cc1 (stereo not drawn)	2	-17	0	14	15	-6	nt	nt
Cc1ccc(NC(=O)c2ccccc2NS(=O)(=O)c2ccc(F)cc2)cc1S(=O)(=O)N1CCCCC1	2	9	3	11	7	67*	83*	52*
CCOc1ccc(NC(=O)CN(C)C(=O)c2cc([N+](=O)[O-])ccc2N2CCOCC2)cc1OCC	4	-4	7	3	7	-3	nt	nt
C[C@@H]1OCN(C)[C@H]2C[C@H]3c4[nH]c5cccc(-c6ccc7c(c6)OCO7)c5c4CCN3C[C@@H]12	nt	nt	nt	nt	nt	9	nt	nt
Cc1cc(/C=C2\SC(=S)NC2=O)c(C)n1-c1ccc(O)cc1	12	-2	3	21	12	49*	42*	14*
O=C(CCCN1C(=O)/C(=C/c2ccccc2)SC1=S)Nc1ccc(C(=O)O)c(O)c1	5	-7	-1	7	11	83*	80*	36*
O=C(Nc1ccc(S(=O)(=O)N2CCOCC2)cc1)c1cc(-c2cc(Cl)ccc2O)n[nH]1	8	13	4	-24	-2	46*	50*	21*
COc1ccc(C(=O)OCCCN(C)C2CN(Cc3cn(Cc4cccc(F)c4)nn3)S(=O)(=O)C2)cc1OC (stereo not drawn)	nt	nt	nt	nt	nt	3	nt	nt
O=C(COC(=O)c1c(Cl)cccc1Cl)NC1CCCCC1	9	11	8	8	4	-8	nt	nt
CC1CCCC(C)N1C(=O)COC(=O)c1ccc(Br)o1 (stereo not drawn)	-2	nt	nt	3	10	1	nt	nt
CC1(C(=O)NS(=O)(=O)c2cccc(F)c2)CCN1C(=O)C1(c2ccc(Cl)cc2)CCC1 (stereo not drawn)	nt	nt	nt	nt	nt	42*	31	6.7*
COc1ccc(N(CC(=O)Nc2cc(C)ccc2OC)S(=O)(=O)c2c(C)noc2C)cc1	4	1	-6	1	0	-3	nt	nt
SMILES	PAFAH1B3 FP inh	ZTA counter	EBNA-1 inhibitor	PAFAH2 inh	PAFAH1B2 inh	rCAG binder	rCAG bind conf	DNA CAG counter
CCN(CC)C(=O)CC[C@@H]1CC[C@]2(CCCN(Cc3ccc(Cl)cc3)C2)O1	nt	nt	nt	nt	nt	-4	nt	nt
COc1cc(C)ccc1S(=O)(=O)NC(=O)Cn1nnc(COc2ccc3c(c2)CCCC3)c1C	nt	nt	nt	nt	nt	48*	42*	12*
Cc1ccccc1Cn1c(=O)n(-c2ccccc2)c(=O)c2ccc(C(=O)NCc3ccco3)cc21	5	14	12	6	2	3	nt	nt
COC(=O)[C@]12C[C@H](CC(=O)N3CCSCC3)C(=O)N(Cc3ccc(Cl)cc3Cl)C1=C[C@H](C1CCCC1)O[C@@H]2C	nt	nt	nt	nt	nt	6	nt	nt
CCn1cc(C(=O)Nc2cccc(C)c2)c(=O)c2ccc(C)nc21	nt	-4	6	nt	nt	nt	nt	nt
CCOc1cc(/C=C2/SC(=S)N(Cc3ccccc3)C2=O)ccc1O	-28	-13	12	-39	-28	37*	42*	24*
CCN(CC)C(=O)c1ccc(C(CCOC(=O)Oc2ccccc2)c2ccc(OC)cc2)cc1 (stereo not drawn)	nt	nt	nt	nt	nt	4	nt	nt
COc1cc(/C=N/NC(=O)c2ccccc2NS(=O)(=O)c2cccs2)ccc1O	3	nt	nt	7	-4	43*	32	9.4*
COc1cc(-c2cc(C(=O)Nc3cc(S(=O)(=O)N4CCOCC4)ccc3O)c3ccccc3n2)cc(OC)c1OC	0	nt	nt	5	2	72*	74*	35*
C=CCSc1nsc(NC(=O)Nc2ccc(F)cc2)n1	-14	1	-6	-20	-10	69*	20	20*
S=c1[nH]nc(-c2n[nH]c3c2CCC3)n1N=Cc1ccc(OCc2ccccc2)cc1	nt	nt	nt	nt	nt	38*	43*	14*
N#C/C(=C\c1ccccc1OCc1ccc(C(=O)O)cc1)C(=O)Nc1ccc(O)cc1	8	5	4	-1	6	44*	34	10*
COc1ccc(NC(=O)c2cn(-c3ccccc3)nc2-c2ccncc2)cc1	5	-12	-6	2	5	4	nt	nt
O=C(CSc1nc(-c2ccc(Cl)cc2)[nH]c(=O)n1)Nc1cccc(Cl)c1	nt	-4	-14	nt	nt	57*	66*	30*
CC(C)(C)c1cc(CCC(=O)NCCc2ccccn2)cc(C(C)(C)C)c1O	7	-7	-1	0	2	-6	nt	nt
CN=c1scc(-c2cccs2)n1/N=C/c1ccc(O)c(O)c1O	-4	0	-2	12	-2	61*	54*	25*

Screening data (PubChem)
